Mtb hypoxia rep = inhibitors of hypoxia-regulated fluorescent reporter in Mycobacterium tuberculosis; M. tuberculosis hypoxia-regulated fluorescent reporter, fluorescence; fluorescence inhibition, % (no concentration beside the values); 300,000 compounds, 0.1% hits; AID 1159583; in the data active = fluorescence inhibition mostly above about 23%, no sharp cut-off; inactive = mostly below about 17%
3CLpro inhibitor = SARS-CoV 3CLpro protease inhibition. P0C6X7. inhibition, % at 6 µM. 290,000 compounds, 0.14% hits. AID 1706. recombinant SARS-CoV 3CLpro, quenched FRET peptide cleavage; in the data active = inhibition above about 12%
BioA inh = blocks M. tuberculosis BioA enzyme activity | AID 602481 | inhibition, % at 9.99 µM | purified M. tuberculosis BioA enzyme, plate reader | 360,000 compounds, 0.096% hits; in the data active = inhibition above about 40%
DUSP3 inh = DUSP3 (human) phosphatase inhibition. P51452. recombinant VHR phosphatase, pNPP absorbance. inhibition, % at 13.3 µM. 290,000 compounds, 0.52% hits. AID 1654; in the data active = inhibition above about 50%
Target sequence (P51452 whole entry, looked up): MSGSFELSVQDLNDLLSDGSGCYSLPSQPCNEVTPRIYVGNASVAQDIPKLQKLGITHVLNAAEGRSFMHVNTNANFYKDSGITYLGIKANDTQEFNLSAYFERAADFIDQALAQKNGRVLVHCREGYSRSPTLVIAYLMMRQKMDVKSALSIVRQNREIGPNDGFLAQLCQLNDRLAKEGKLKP
FadD28 binding = blocks FadD28 binding to the bisubstrate probe; fluorescence polarization; inhibition, % at 12.5 µM; 360,000 compounds, 0.22% hits; in the data active = inhibition above about 8.5%, passing the limit was not always enough
The depositor's hits bear a star; ? = inconclusive; · = no result given. Hits are enriched below; roughly 0.7% of the tested compounds scored in any of these assays.

SMILES	Mtb hypoxia rep	3CLpro inhibitor	BioA inh	DUSP3 inh	FadD28 binding
CC(O)C(=O)NN=Cc1cccc(Cl)c1Cl (centres undefined)	8	·	·	·	·
O=[N+]([O-])c1ccc(-n2cnc3ccccc32)c([N+](=O)[O-])c1	42*	3	·	-15	-3
COc1ccc(N=NC2=C(O)CC(C)(C)CC2=O)c(OC)c1	18	3	-2	53*	-3
Cc1cc(=O)oc2cc(OC(=O)c3ccccc3)ccc12	·	5	1	7	-4
CC(/C=C1\SC(=S)N(NS(=O)(=O)c2ccccc2)C1=O)=C\c1ccccc1	-1	-1	2	9	?
O=c1c(O)c(-c2cc(O)c(O)c(O)c2)oc2cc(O)cc(O)c12	·	·	0	·	14*
Cc1nn(C)cc1CN(C)C(=O)c1ccc(OC2CCN(Cc3ccccn3)CC2)cc1	1	2	1	23	0
O=C1CCC=CCC(CC(=O)N(CCO)Cc2ccccc2)C(=O)NCCO1 (centres undefined)	14	·	·	·	·
Cc1[nH]n(-c2ccccc2)c(=O)c1N=Nc1c(Cl)cccc1Cl	2	2	-6	59*	?
CCN1CC2C3C(=O)N(C)C(=O)C3[C@](CC)(C1=O)N2C(=O)c1ccc(C(C)(C)C)cc1 (some centres undefined)	6	·	·	·	·
Cc1nn(Cc2ccccc2)c(Cl)c1C=NNC(=O)c1cccnc1	3	·	·	·	·
c1coc(-c2nc(-c3ccco3)c(-c3ccco3)nc2-c2ccco2)c1	1	-1	0	51*	?
CCN1CCCC1CNC(=O)c1cn(C)c2ccc(S(=O)(=O)N3CCCCCC3)cc2c1=O (centres undefined)	-1	-2	0	51*	-1
Nn1c(SCCOc2ccc(Cl)cc2)nnc1-c1cccnc1	7	2	·	30	-2
CC1(C(=O)N2CCC(CO)(Cc3cccc(C(F)(F)F)c3)CC2)CC1	-13	1	0	-2	0
CCCCCCCCCCCCCCCC(=O)OC(CC(=O)O)C[N+](C)(C)C (centres undefined)	1	·	18	·	17*
CCC(C)[C@H](NC(=O)OC(C)(C)C)C(=O)NN=CC1=Cc2ccccc2OC1 (some centres undefined)	-1	·	·	·	·
O=C(N/N=C/c1c(O)n(Cc2ccccc2)c(=O)c2ccccc12)c1cccnc1	12	6	·	37	11*
COc1ccc(-c2cc(-c3ccc(F)cc3)nc(N3CCN(C)CC3)n2)cc1	20	1	-2	·	0
COC(=O)C1=C(c2cccc(OC)c2OC)CC2CCC1N2C(=O)NCC1CC1 (centres undefined)	5	·	·	·	·
COc1ccc2cc(C(=O)N3CCc4ccccc43)[nH]c2c1	24	-5	-2	53*	0
COc1ccc(CC(=O)Nc2ccc(N3CCCC3)c(C)c2)cc1	3	-6	0	50*	-2
Cc1cc(NC(=O)Cn2ccsc2=N)c([N+](=O)[O-])cc1C	-1	-1	·	16	-1
C#CCOCCOCCOCCNc1nc(N2CCN(C(=O)CCCCCCCCCCNC(=O)C(CO)n3cc(CCCSC)nn3)CC2)nc(N2CCN(C(=O)CCCCCCCCCCNC(=O)C(CCC(=O)O)n3cc(CCCCCN)nn3)CC2)n1 (centres undefined)	-13	·	·	·	·
S=c1nc[nH]c2c1sc1nc(-c3ccccc3)c3c(c12)CCCC3	14	1	·	17	15*
SMILES	Mtb hypoxia rep	3CLpro inhibitor	BioA inh	DUSP3 inh	FadD28 binding
O=C(Nc1ccc(F)cc1)C1CC(=O)n2c(nc3ccccc32)N1 (centres undefined)	·	3	-3	3	0
COC(=O)c1sccc1NC(=S)N1C(C)CCCC1C (centres undefined)	-4	1	·	51*	-3
NC(=S)NN=Cc1ccccc1[N+](=O)[O-]	-4	·	·	·	·
Cc1ccccc1NC(=S)NN=Cc1ccc(O)cc1O	-2	·	·	·	·
Cc1ccc(/C=C/C(=O)Nc2nnc(SCc3ccc(C#N)cc3)s2)o1	-1	3	-6	60*	1
COc1ccc(C=NNC(=O)c2ccc(Br)cc2)cc1Cn1cc(Cl)cn1	-7	·	·	·	·
C[C@@]12C(=O)N(c3cccc(F)c3)C(=O)N1[C@H](c1ccc(Cl)cc1)[C@@H]1C(=O)N(C3CCCCC3)C(=O)[C@@H]12	·	·	-1	·	-6
COc1ccccc1N1CCN(C2CCCN(C(=O)CCC(=O)N(C)C)C2)CC1 (centres undefined)	15	-1	-2	72	-3
CC(=O)c1cccc(NC(=O)NC2CCCCC2)c1	-2	5	0	-13	-3
COc1cc(C=NNC(=O)c2cccnc2)ccc1OC(=O)c1ccco1	4	·	·	·	·
N/C(=N\OC(=O)Oc1ccccc1)c1ccc(Br)cc1	·	2	-4	16	1
NCCCCC(C(=O)N1CCNCC1)n1cc(C(N)CC(N)=O)nn1 (centres undefined)	-3	·	·	·	·
O=C(NCCNC(=O)c1cc(OCC(F)(F)F)ccc1OCC(F)(F)F)Nc1cccc(C(F)(F)F)c1	4	16*	-1	19	-4
O=C1NC2(CCCCC2)N=C1c1ccc(Br)cc1	-3	-4	0	55*	-3
CC(=O)Nc1ccc(NC(=S)NC(=O)C2CCCC2)cc1	2	1	-3	60*	-4
Cn1cccc1/C=C1\SC(=S)N(NC(=O)c2ccccc2O)C1=O	11	-2	·	-18	2
Oc1ccc(N2CCN(CC(O)c3ccccc3)CC2)cc1 (centres undefined)	5	-5	0	50*	-2
Oc1c(N=Nc2nn[nH]n2)ccc2ccccc12	·	·	·	·	30*
CCn1cc(/C=C(\NC(=O)c2ccc(OC)c(OC)c2)C(=O)N2CCN(C)CC2)c2ccccc21	10	-3	-2	57*	-4
C=CCN1C(=O)/C(=C2/Sc3ccccc3N2CC)SC1=S	-7	4	-1	11	-2
O=C(C=Cc1cccc([N+](=O)[O-])c1)n1cnc2ccccc21	4	·	·	·	·
CC(=O)c1ccc2c(c1)C1C=CCC1C(C(=O)O)N2 (centres undefined)	6	2	·	14	40*
COc1ccc(CNC(=O)c2ccc(Cl)c(S(=O)(=O)N3CCCCCC3)c2)cc1	·	·	-1	·	8.7*
Cc1cccc(C=NNC(=O)Cc2ccc(Cl)cc2)c1O	6	·	·	·	·
O=[N+]([O-])c1ccccc1C=NNc1nccs1	14	·	·	·	·
CC(=O)Nc1ccc(S(=O)(=O)Nc2nc3ccccc3nc2Nc2ccc(O)c(C(=O)O)c2)cc1	8	7	-14	-2	13*
O=C(c1ccc(NS(=O)(=O)c2ccc(F)cc2)cc1)N1CCN(c2ccccc2O)CC1	1	0	0	10	-1

Screening results from PubChem BioAssay.
